{"source": "paper PMC7862700", "about": "“An all-to-all approach to the identification of sequence-specific readers for epigenetic DNA modifications on cytosine”", "assay_in_all_cases": "DAPPL (digital affinity profiling via proximity ligation, sequencing); 10 mM Tris-HCl pH 7.5, 50 mM NaCl, 1 mM DTT, 4% glycerol, room temperature, 30 min; GST-TFs on glutathione beads, 16-mer random dsDNA library, 0.1% formaldehyde crosslink after washing; high values mean tight binding", "conditions_in_all_cases": "protein: recombinant; tags: N-terminal GST; dsDNA, one strand shown", "key": {"FLI1": {"molecular_target": "T1, FLI1 (Homo sapiens, UniProt Q01543 1-452)", "T1 sequence": "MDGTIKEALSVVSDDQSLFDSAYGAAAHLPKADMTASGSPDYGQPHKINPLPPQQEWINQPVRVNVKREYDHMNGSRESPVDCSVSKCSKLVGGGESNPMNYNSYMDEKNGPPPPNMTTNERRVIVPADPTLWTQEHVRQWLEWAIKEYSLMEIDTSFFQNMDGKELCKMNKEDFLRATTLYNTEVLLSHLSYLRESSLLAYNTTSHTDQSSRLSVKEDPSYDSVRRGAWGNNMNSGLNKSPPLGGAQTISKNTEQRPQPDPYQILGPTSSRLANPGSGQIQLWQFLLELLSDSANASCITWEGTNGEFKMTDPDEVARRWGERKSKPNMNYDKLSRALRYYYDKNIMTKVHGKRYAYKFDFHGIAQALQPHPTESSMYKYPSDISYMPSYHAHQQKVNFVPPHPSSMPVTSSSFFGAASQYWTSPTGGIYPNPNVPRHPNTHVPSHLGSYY", "outline": "(§1)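 Human transcription factors were made in yeast as GST fusions, captured on glutathione beads and barcoded with DNA. With a tag-only sample included, the pool was incubated with 200 nmole of a random double-stranded 16-mer DNA library in Tris/NaCl/DTT/glycerol buffer at room temperature for 30 min, then crosslinked with 0.1% formaldehyde after washing, ligated by proximity, amplified and sequenced. For binding signal, each hexamer's read frequency for a factor is divided by its frequency for the tag-only sample.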"}, "ELK1": {"molecular_target": "T2, ELK1 (Homo sapiens, UniProt P19419 1-428)", "T2 sequence": "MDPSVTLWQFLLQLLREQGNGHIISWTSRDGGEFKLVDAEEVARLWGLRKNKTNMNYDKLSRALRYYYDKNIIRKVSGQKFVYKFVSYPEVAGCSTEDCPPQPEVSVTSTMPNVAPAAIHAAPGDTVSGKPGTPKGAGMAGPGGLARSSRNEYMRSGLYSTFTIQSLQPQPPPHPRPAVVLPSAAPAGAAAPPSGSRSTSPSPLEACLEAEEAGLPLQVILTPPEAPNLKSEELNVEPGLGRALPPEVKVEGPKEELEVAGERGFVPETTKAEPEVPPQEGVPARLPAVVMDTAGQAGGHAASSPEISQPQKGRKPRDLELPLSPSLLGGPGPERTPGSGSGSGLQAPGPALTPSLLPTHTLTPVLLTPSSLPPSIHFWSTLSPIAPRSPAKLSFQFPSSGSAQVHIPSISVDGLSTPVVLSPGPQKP", "outline": "as §1"}, "GABPA": {"molecular_target": "T3, GABPA (Homo sapiens, UniProt Q06546 1-454)", "T3 sequence": "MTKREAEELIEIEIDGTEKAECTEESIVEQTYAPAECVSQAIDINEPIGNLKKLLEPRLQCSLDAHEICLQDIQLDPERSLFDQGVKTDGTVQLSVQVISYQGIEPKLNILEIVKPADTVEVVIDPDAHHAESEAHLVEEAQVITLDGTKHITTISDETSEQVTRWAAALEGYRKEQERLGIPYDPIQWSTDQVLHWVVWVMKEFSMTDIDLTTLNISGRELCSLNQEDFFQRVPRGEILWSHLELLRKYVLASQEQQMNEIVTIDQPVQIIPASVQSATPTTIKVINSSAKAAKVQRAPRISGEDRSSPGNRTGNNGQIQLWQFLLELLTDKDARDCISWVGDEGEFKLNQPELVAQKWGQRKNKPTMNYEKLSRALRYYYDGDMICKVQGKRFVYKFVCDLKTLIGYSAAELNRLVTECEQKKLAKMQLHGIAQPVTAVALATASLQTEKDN", "outline": "as §1"}, "ERG": {"molecular_target": "T4, ERG (Homo sapiens, UniProt P11308 1-479)", "T4 sequence": "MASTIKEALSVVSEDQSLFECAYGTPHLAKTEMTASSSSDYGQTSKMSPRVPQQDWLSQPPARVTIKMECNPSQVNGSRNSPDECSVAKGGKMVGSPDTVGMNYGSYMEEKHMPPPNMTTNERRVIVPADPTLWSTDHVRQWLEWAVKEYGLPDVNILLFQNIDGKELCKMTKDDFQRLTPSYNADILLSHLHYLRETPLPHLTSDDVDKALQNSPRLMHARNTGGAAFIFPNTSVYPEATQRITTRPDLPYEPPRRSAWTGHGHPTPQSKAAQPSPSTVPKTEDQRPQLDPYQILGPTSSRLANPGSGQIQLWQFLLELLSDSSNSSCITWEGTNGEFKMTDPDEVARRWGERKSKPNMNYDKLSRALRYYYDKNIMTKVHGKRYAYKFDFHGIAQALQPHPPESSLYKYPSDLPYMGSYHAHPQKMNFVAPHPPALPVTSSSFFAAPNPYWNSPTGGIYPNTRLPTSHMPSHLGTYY", "outline": "as §1"}, "ELF1": {"molecular_target": "ELF1 (Homo sapiens, UniProt P32519 1-619)", "sequence (P32519 whole entry)": "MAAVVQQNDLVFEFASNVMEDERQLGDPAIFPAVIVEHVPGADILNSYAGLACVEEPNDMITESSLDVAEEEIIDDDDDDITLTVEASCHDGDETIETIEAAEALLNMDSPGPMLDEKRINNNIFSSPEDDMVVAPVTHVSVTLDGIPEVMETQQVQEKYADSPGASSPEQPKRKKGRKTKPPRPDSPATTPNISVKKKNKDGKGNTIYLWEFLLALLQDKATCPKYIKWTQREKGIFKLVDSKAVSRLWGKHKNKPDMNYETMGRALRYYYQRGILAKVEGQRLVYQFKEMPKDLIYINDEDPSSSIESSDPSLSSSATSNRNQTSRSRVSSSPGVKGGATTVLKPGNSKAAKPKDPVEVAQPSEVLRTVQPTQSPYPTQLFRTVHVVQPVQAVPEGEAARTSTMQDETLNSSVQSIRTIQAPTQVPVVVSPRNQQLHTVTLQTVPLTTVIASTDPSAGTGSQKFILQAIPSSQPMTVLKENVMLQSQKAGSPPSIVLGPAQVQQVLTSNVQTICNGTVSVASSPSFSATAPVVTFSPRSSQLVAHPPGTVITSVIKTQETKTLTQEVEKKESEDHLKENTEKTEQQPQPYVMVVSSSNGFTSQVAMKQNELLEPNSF", "outline": "as §1"}, "EHF": {"molecular_target": "T5, EHF (Homo sapiens, UniProt Q9NZC4 1-300)", "T5 sequence": "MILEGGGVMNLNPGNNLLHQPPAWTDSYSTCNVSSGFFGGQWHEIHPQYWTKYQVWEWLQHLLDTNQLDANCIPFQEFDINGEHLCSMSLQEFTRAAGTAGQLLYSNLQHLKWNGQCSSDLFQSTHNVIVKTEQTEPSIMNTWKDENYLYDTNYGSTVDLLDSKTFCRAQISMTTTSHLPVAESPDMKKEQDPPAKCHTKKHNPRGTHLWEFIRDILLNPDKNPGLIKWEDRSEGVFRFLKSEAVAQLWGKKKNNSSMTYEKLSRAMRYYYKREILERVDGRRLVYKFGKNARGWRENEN", "outline": "as §1"}, "SPI1": {"molecular_target": "SPI1 (Homo sapiens, UniProt P17947 1-270)", "outline": "as §1"}, "SPIB": {"molecular_target": "SPIB (Homo sapiens, UniProt Q01892 1-262)", "sequence (Q01892 whole entry)": "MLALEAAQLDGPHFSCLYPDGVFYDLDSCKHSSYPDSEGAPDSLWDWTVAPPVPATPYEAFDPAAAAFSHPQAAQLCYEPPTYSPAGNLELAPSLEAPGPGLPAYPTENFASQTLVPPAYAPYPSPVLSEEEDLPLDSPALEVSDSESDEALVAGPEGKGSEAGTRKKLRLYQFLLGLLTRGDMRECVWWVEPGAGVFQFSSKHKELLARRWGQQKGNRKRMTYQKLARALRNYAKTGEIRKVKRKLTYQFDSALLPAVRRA", "outline": "as §1"}, "ELK3": {"molecular_target": "T6, ELK3 (Homo sapiens, UniProt P41970 1-407)", "T6 sequence": "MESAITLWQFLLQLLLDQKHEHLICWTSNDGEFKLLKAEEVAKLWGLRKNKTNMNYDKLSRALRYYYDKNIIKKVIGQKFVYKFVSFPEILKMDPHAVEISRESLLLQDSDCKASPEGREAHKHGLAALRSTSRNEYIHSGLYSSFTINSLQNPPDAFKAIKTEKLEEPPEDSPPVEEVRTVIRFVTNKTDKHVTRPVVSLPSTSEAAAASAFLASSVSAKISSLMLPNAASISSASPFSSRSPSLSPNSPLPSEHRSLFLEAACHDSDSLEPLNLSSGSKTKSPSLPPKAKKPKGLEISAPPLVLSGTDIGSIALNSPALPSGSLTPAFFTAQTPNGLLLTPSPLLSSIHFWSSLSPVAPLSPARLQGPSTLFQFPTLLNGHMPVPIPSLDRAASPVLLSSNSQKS", "outline": "as §1"}, "FEV": {"molecular_target": "T7, FEV (Homo sapiens, UniProt Q99581 1-238)", "T7 sequence": "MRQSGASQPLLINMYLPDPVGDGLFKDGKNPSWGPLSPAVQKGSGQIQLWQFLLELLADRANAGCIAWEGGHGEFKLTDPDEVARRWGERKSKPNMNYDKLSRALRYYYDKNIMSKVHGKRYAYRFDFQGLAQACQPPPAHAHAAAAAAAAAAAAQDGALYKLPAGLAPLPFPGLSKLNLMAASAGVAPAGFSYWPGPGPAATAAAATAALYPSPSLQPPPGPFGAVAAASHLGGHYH", "outline": "as §1"}, "ETV5": {"molecular_target": "ETV5 (Homo sapiens, UniProt P41161 1-510)", "sequence (P41161 whole entry)": "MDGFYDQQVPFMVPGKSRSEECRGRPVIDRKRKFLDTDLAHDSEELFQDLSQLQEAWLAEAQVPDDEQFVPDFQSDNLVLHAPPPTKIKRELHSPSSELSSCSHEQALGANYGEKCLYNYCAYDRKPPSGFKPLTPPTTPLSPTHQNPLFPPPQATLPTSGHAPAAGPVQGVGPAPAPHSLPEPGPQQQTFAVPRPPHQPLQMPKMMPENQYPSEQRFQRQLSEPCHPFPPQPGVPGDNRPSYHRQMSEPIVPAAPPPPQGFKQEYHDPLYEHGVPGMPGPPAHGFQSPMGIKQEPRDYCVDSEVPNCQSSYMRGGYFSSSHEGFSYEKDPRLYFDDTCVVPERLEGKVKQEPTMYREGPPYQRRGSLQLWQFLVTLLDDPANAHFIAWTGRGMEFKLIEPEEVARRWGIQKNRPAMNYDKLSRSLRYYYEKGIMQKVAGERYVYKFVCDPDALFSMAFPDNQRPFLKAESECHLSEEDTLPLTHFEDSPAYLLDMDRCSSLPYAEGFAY", "outline": "as §1"}, "SPIC": {"molecular_target": "T8, SPIC (Homo sapiens, UniProt Q8N5J4 1-248)", "T8 sequence": "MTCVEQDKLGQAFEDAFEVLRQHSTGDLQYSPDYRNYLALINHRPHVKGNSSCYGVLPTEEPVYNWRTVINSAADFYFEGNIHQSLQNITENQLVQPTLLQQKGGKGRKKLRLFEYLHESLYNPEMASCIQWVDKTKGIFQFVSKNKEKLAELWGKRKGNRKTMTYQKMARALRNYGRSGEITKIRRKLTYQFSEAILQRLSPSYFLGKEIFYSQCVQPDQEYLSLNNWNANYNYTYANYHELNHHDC", "outline": "as §1"}, "ELF4": {"molecular_target": "ELF4 (Homo sapiens, UniProt Q99607 1-663)", "sequence (Q99607 whole entry)": "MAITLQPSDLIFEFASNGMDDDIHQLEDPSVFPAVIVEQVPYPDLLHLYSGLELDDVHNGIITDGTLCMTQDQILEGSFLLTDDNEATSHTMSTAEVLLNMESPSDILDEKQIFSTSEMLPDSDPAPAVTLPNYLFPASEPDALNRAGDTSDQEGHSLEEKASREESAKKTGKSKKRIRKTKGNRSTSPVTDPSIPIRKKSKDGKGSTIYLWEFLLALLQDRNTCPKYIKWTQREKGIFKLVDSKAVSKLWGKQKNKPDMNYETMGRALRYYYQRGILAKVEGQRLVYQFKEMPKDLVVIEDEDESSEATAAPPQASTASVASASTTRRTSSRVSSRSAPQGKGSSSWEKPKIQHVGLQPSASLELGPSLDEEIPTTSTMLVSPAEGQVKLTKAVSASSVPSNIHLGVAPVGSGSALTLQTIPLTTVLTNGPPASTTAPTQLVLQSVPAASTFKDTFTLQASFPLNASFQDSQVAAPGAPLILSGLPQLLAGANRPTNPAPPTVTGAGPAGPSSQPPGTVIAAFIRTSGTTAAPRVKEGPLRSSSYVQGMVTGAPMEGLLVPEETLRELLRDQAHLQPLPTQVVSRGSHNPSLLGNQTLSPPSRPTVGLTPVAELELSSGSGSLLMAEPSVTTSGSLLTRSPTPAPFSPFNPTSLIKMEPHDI", "outline": "as §1"}, "ELK4": {"molecular_target": "T9, ELK4 (Homo sapiens, UniProt P28324-2 1-405)", "T9 sequence": "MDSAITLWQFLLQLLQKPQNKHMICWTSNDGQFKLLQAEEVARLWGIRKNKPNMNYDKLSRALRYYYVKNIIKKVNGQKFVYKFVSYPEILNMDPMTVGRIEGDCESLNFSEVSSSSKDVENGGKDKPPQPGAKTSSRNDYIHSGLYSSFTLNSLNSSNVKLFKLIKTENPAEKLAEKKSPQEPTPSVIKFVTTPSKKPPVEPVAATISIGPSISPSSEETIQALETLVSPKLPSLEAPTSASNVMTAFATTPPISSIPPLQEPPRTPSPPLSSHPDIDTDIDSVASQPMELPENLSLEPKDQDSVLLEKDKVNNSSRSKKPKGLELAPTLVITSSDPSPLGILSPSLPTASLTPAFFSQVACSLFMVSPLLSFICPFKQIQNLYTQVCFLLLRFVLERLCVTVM", "outline": "as §1"}, "ETV2": {"molecular_target": "T10, ETV2 (Homo sapiens, UniProt O00321 1-342)", "T10 sequence": "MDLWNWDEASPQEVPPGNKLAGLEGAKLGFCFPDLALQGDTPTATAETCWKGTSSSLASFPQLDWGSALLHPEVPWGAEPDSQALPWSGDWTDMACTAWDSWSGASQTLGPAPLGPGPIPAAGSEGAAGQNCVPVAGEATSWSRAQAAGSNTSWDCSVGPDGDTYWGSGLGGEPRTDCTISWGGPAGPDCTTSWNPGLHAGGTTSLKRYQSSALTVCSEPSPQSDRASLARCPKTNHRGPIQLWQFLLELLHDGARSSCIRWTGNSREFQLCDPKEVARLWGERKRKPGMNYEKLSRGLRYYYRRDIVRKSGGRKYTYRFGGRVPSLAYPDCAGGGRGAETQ", "outline": "as §1"}, "ELF3": {"molecular_target": "T11, ELF3 (Homo sapiens, UniProt P78545 1-371)", "T11 sequence": "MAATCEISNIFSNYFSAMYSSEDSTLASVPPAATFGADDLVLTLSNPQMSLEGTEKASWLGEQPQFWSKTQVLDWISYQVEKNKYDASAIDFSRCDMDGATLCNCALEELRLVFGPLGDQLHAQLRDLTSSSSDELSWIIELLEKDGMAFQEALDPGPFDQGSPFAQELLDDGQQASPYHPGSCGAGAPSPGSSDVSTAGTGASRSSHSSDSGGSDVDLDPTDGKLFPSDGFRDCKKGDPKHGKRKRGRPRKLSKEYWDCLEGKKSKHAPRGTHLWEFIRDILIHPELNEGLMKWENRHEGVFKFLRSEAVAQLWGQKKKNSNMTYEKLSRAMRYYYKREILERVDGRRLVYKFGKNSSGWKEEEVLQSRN", "outline": "as §1"}, "CRX": {"molecular_target": "CRX (Homo sapiens, UniProt O43186 1-299)", "sequence (O43186 whole entry)": "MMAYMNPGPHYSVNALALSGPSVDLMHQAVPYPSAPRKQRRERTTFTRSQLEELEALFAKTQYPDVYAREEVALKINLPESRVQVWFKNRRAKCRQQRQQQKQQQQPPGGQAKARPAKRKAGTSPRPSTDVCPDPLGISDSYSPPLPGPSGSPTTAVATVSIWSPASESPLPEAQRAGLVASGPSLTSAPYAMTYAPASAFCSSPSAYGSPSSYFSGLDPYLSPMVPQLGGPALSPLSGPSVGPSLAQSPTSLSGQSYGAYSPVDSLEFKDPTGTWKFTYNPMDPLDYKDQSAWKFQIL", "outline": "as §1"}, "ETV1": {"molecular_target": "ETV1 (Homo sapiens, UniProt P50549 1-477)", "sequence (P50549 whole entry)": "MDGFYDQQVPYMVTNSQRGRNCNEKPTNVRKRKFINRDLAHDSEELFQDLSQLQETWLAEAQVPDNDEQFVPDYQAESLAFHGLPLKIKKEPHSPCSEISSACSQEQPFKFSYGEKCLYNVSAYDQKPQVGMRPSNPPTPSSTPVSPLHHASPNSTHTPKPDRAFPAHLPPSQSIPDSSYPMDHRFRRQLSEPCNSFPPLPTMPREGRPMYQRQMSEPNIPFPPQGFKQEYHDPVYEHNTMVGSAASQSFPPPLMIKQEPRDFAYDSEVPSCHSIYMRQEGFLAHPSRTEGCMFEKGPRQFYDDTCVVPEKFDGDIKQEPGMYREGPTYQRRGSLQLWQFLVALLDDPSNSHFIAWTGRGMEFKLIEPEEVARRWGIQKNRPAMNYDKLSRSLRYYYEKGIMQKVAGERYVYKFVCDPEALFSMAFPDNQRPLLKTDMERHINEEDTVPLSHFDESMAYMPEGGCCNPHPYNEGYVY", "outline": "as §1"}}, "data": [{"sequence": "TCACCC", "values": [{"measurement": "binding signal", "setting": "FLI1", "result": "1.23 fold enrichment (6-mer frequency, TF over GST control)"}, {"measurement": "binding signal", "setting": "ELK1", "result": "1.23 fold enrichment (6-mer frequency, TF over GST control)"}, {"measurement": "binding signal", "setting": "GABPA", "result": "1.21 fold enrichment (6-mer frequency, TF over GST control)"}, {"measurement": "binding signal", "setting": "ERG", "result": "1.13 fold enrichment (6-mer frequency, TF over GST control)"}, {"measurement": "binding signal", "setting": "ELF1", "result": "1.2 fold enrichment (6-mer frequency, TF over GST control)"}, {"measurement": "binding signal", "setting": "EHF", "result": "1.06 fold enrichment (6-mer frequency, TF over GST control)"}, {"measurement": "binding signal", "setting": "SPI1", "result": "1.12 fold enrichment (6-mer frequency, TF over GST control)"}, {"measurement": "binding signal", "setting": "SPIB", "result": "1.2 fold enrichment (6-mer frequency, TF over GST control)"}, {"measurement": "binding signal", "setting": "ELK3", "result": "1.15 fold enrichment (6-mer frequency, TF over GST control)"}, {"measurement": "binding signal", "setting": "FEV", "result": "1.15 fold enrichment (6-mer frequency, TF over GST control)"}, {"measurement": "binding signal", "setting": "ETV5", "result": "1.18 fold enrichment (6-mer frequency, TF over GST control)"}, {"measurement": "binding signal", "setting": "SPIC", "result": "1.13 fold enrichment (6-mer frequency, TF over GST control)"}, {"measurement": "binding signal", "setting": "ELF4", "result": "1.21 fold enrichment (6-mer frequency, TF over GST control)"}, {"measurement": "binding signal", "setting": "ELK4", "result": "1.16 fold enrichment (6-mer frequency, TF over GST control)"}, {"measurement": "binding signal", "setting": "ETV2", "result": "1.01 fold enrichment (6-mer frequency, TF over GST control)"}, {"measurement": "binding signal", "setting": "ELF3", "result": "1.16 fold enrichment (6-mer frequency, TF over GST control)"}, {"measurement": "binding signal", "setting": "CRX", "result": "1.02 fold enrichment (6-mer frequency, TF over GST control)"}, {"measurement": "binding signal", "setting": "ETV1", "result": "1.18 fold enrichment (6-mer frequency, TF over GST control)"}]}]}
